Source: PubChem BioAssay (NCI)
The panel holds about 79,000 compounds, 15% with a hit somewhere; the sample as a whole holds those more often. The source made the active and inactive calls. Rule as the data show it: active = growth inhibition above about 70%; inactive = the rest.

Legend:
[1] = NCI Yeast Anticancer Drug Screen. Data for the rad50EPP+ strain (AID 151);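 also: 0% = growth of vehicle-treated control cultures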; settings: S. cerevisiae rad50 mutant strain, active compounds read high
In short: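 One strain with a rad50 alteration (rad50EPP+) was compound-treated, its growth then compared to that of vehicle controls.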

[2] = NCI Yeast Anticancer Drug Screen. Data for the mgt1 strain (AID 153); settings: S. cerevisiae mgt1 mutant growth inhibition, active compounds read high
In short: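 After exposure of the mgt1 yeast mutant to compound, growth was measured and reported as inhibition compared with vehicle controls.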

[3] = NCI Yeast Anticancer Drug Screen. Data for the rad50 strain (AID 155);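 also: 0% = growth of vehicle-only cultures of the same strain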; settings: S. cerevisiae rad50 strain growth inhibition, active compounds read high
In short: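 Relative growth inhibition (compound vs vehicle) was measured in yeast with a defined repair-gene alteration.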

[4] = NCI Yeast Anticancer Drug Screen. Data for the mec2-1 strain (AID 157); settings: S. cerevisiae mec2-1 strain, active compounds read high
In short: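 Test agents were screened against the mec2-1 yeast strain, with defined DNA repair or cell cycle alteration. Growth was scored as inhibition against vehicle-only controls.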

[5] = NCI Yeast Anticancer Drug Screen. Data for the rad14 strain (AID 159);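 also: 0% = growth of vehicle-treated control cultures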; settings: S. cerevisiae rad14 strain growth inhibition, active compounds read high
In short: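 Screen for anticancer potential: a yeast strain altered in DNA damage repair is grown with compound, and reduced growth is quantified against vehicle controls.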

[6] = NCI Yeast Anticancer Drug Screen. Data for the sgs1 mgt1 strain (AID 161);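 also: 0% = growth of cultures given vehicle only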; settings: S. cerevisiae sgs1 mgt1 strain, active compounds read high
In short: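 Inhibition of yeast growth, normalised to vehicle-treated controls, is reported for a strain bearing genetic alterations in DNA damage repair.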

[7] = NCI Yeast Anticancer Drug Screen. Data for the CLN2oe strain (AID 163);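 also: 0% = growth of vehicle-only control cultures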; settings: S. cerevisiae CLN2oe strain, active compounds read high
In short: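 Here, growth inhibition in a cell-cycle-altered yeast strain after compound exposure was quantified against vehicle control growth.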

[8] = NCI Yeast Anticancer Drug Screen. Data for the cln2 rad14 strain (AID 165);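 also: 0% = growth equal to vehicle treated cultures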; settings: S. cerevisiae cln2 rad14 strain, active compounds read high
In short: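 Growth of compound-exposed yeast (cln2 rad14 genotype) measured and expressed as inhibition relative to vehicle.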

[9] = NCI Yeast Anticancer Drug Screen. Data for the bub3 strain (AID 167); settings: S. cerevisiae bub3 mutant strain, active compounds read high
In short: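 Screening used yeast with an engineered genetic alteration affecting cell cycle control. Compound-exposed cultures were compared with vehicle cultures, and reduced growth was taken as inhibition.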

[10] = NCI Yeast Anticancer Drug Screen. Data for the wt2 strain (AID 169);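 also: 0% = growth of vehicle-treated yeast cultures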; settings: S. cerevisiae wt2 strain growth inhibition, active compounds read high
In short: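 Genetically defined yeast strains from a DNA-repair/cell-cycle panel were used. Compound-exposed yeast growth was measured, and the inhibition was calculated relative to vehicle treatment.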

[11] = NCI Yeast Anticancer Drug Screen. Data for the mlh1 strain (AID 171);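 also: 0% = growth of vehicle-treated control cultures of the same strain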; settings: S. cerevisiae mlh1 strain growth inhibition, active compounds read high
In short: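 Here the genetically defined yeast mutant is grown with each compound, and the extent to which its growth falls below that of vehicle-exposed cells is reported.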

[12] = NCI Yeast Anticancer Drug Screen. Data for the sgs1 strain (AID 173);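 also: 0% = growth of vehicle-only control cultures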; settings: S. cerevisiae sgs1 mutant, active compounds read high
In short: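 Relative growth inhibition, referenced to vehicle, was determined in a yeast strain with a defined alteration affecting DNA damage repair or cell cycle control after compound exposure.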

[13] = NCI Yeast Anticancer Drug Screen. Data for the mlh1 rad18 strain (AID 175); settings: S. cerevisiae mlh1 rad18 strain growth inhibition, active compounds read high
In short: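 In this whole-cell yeast screen, a strain with altered DNA damage repair is challenged with compound, and its growth is measured against matched vehicle-treated controls.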

[14] = NCI Yeast Anticancer Drug Screen. Data for the rad18 strain (AID 177); settings: S. cerevisiae rad18 mutant growth inhibition, active compounds read high
In short: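 Screen uses a yeast strain with a defined lesion in DNA damage repair; compound effect is read as loss of growth compared to untreated vehicle cultures.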

[15] = NCI Yeast Anticancer Drug Screen. Data for the wt1 strain (AID 149);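 also: 0% = growth of vehicle-treated wt1 cultures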; settings: S. cerevisiae wt1 strain (SPY 50644) growth inhibition, active compounds read high
In short: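 Using yeast strain wt1, compound-induced growth inhibition was determined against vehicle-treated cultures.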

[16] = at 5.0 µM (retest, dose inferred, filed as 0.5)
[17] = at 50.0 µM (retest, dose inferred, filed as 5.0)

Measured: growth inhibition

COc1cccc2nc3ccccc3nc12
active: [1]; at 33.0 µM 79% | [1]; at 100.0 µM 94% | [2]; at 33.0 µM 75% | [2]; at 100.0 µM 95% | [3]; at 33.0 µM 91% | [3]; at 50.0 µM 83.6% | [3]; at 100.0 µM 97% | [4]; at 100.0 µM 89% | [5]; at 100.0 µM 82% | [7]; at 100.0 µM 91% | [9]; at 100.0 µM 94% | [10]; at 100.0 µM 96% | [11]; at 100.0 µM 97% | [12]; at 100.0 µM 88% | [14]; at 33.0 µM 84% | [14]; at 100.0 µM 95%
inactive: [1]; at 1.2 µM 1% | [1]; at 3.7 µM 8% | [1]; at 11.0 µM 34% | [2]; at 1.2 µM 1% | [2]; at 3.7 µM 1% | [2]; at 11.0 µM 6% | [3]; at 1.2 µM 2% | [3]; at 3.7 µM 15% | [3]; [16] -22% | [3]; at 11.0 µM 45% | [3]; [17] 65% | [4]; at 1.2 µM -2% | [4]; at 3.7 µM 2% | [4]; [16] -5% | [4]; at 11.0 µM 4% | [4]; at 33.0 µM 35% | [4]; [17] 17% | [4]; at 50.0 µM 31.3% | [5]; at 1.2 µM -2% | [5]; at 3.7 µM 0% | [5]; at 11.0 µM 2% | [5]; at 33.0 µM 30% | [6]; [16] -19% | [6]; [17] 5% | [6]; at 50.0 µM 4.55% | [7]; at 1.2 µM 0% | [7]; at 3.7 µM 1% | [7]; at 11.0 µM 1% | [7]; at 33.0 µM 48% | [8]; [16] -14% | [8]; [17] 18% | [8]; at 50.0 µM 9.4% | [9]; at 1.2 µM 1% | [9]; at 3.7 µM -11% | [9]; [16] -25% | [9]; at 11.0 µM 2% | [9]; at 33.0 µM 56% | [9]; [17] 19% | [9]; at 50.0 µM 24.9% | [10]; at 1.2 µM -2% | [10]; at 3.7 µM -1% | [10]; at 11.0 µM 8% | [10]; at 33.0 µM 50% | [11]; at 1.2 µM 0% | [11]; at 3.7 µM 3% | [11]; at 11.0 µM -2% | [11]; at 33.0 µM 51% | [12]; at 1.2 µM -6% | [12]; at 3.7 µM -8% | [12]; at 11.0 µM 0% | [12]; at 33.0 µM 38% | [13]; [16] -3% | [13]; [17] 36% | [13]; at 50.0 µM 43.1% | [14]; at 1.2 µM -3% | [14]; at 3.7 µM -2% | [14]; at 11.0 µM 16%

O=C1Nc2ccccc2/C1=C/COc1ccccc1
active: [15]; at 100.0 µM 97% | [1]; at 11.0 µM 92% | [1]; at 33.0 µM 97% | [1]; at 100.0 µM 98% | [2]; at 33.0 µM 93% | [2]; at 100.0 µM 99% | [3]; at 33.0 µM 71% | [3]; [17] 99% | [3]; at 50.0 µM 99.5% | [3]; at 100.0 µM 98% | [4]; at 33.0 µM 97% | [4]; [17] 99% | [4]; at 50.0 µM 99.5% | [4]; at 100.0 µM 99% | [5]; at 33.0 µM 97% | [5]; at 100.0 µM 99% | [6]; [17] 99% | [6]; at 50.0 µM 99.6% | [8]; [17] 99% | [8]; at 50.0 µM 98.2% | [9]; at 33.0 µM 96% | [9]; [17] 99% | [9]; at 50.0 µM 99.8% | [9]; at 100.0 µM 98% | [10]; at 33.0 µM 88% | [10]; at 100.0 µM 99% | [11]; at 33.0 µM 89% | [11]; at 100.0 µM 99% | [12]; at 33.0 µM 98% | [12]; at 100.0 µM 99% | [13]; [17] 99% | [13]; at 50.0 µM 99.5% | [14]; at 33.0 µM 81% | [14]; at 100.0 µM 98%
inactive: [15]; at 1.2 µM -1% | [15]; at 3.7 µM -1% | [15]; at 11.0 µM 9% | [15]; at 33.0 µM 62% | [1]; at 1.2 µM 21% | [1]; at 3.7 µM 58% | [2]; at 1.2 µM -1% | [2]; at 3.7 µM 1% | [2]; at 11.0 µM 19% | [3]; at 1.2 µM 2% | [3]; at 3.7 µM 4% | [3]; [16] 28% | [3]; at 11.0 µM 20% | [4]; at 1.2 µM -2% | [4]; at 3.7 µM 6% | [4]; [16] 13% | [4]; at 11.0 µM 23% | [5]; at 1.2 µM 0% | [5]; at 3.7 µM 5% | [5]; at 11.0 µM 20% | [6]; [16] 26% | [8]; [16] 7% | [9]; at 1.2 µM -3% | [9]; at 3.7 µM 0% | [9]; [16] 2% | [9]; at 11.0 µM 13% | [10]; at 1.2 µM -2% | [10]; at 3.7 µM 1% | [10]; at 11.0 µM 15% | [11]; at 1.2 µM -4% | [11]; at 3.7 µM -1% | [11]; at 11.0 µM 17% | [12]; at 1.2 µM 1% | [12]; at 3.7 µM 11% | [12]; at 11.0 µM 45% | [13]; [16] 20% | [14]; at 1.2 µM 0% | [14]; at 3.7 µM 4% | [14]; at 11.0 µM 16%
